Source: PubChem
The list is not random: actives were taken first. Their share in the collection is about 3.2%.
DNA Pol III inh – DNA polymerase III holoenzyme inhibition; Potency, µM (highest dose often 57.1 µM); hit rate 0.25% among 71,000; reconstituted DNA polymerase III holoenzyme replication, biochemical; AID 603
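Reconstituted *E. coli* holoenzyme (0.35 nM Pol III, 1 nM beta, 154 nM SSB, 2 nM primase) was preincubated with compound for 15 min at RT. Synthesis on 1.4 nM ssM13Gori ran 35 min, then was stopped with PicoGreen/EDTA and read as dsDNA fluorescence.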
Casp7 inh – blocks human caspase-7 allosterically or competitively | P55210 | recombinant caspase-7, Ac-DEVD-AFC fluorescence rate | Potency, µM (top dose mostly 57.5 µM), usual class: inhibitors | hit rate 0.02% among 75,000; active = well fitted inhibition curve with a large enough effect in the main read-out, with a control signal flat, not every such curve was filed as active; inconclusive = small, poorly fitted or top-dose-only effect, or a change in a side signal
Tau fil binding – tau filament binding | P10636 | recombinant tau filaments, thioflavin S fluorescence, 15 h; filaments grown with octadecylsulfate alongside compound | Potency, µM (titrated, usually from 57.1 µM) | hit rate 2% among 71,000 | AID 596;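 also: actives lower thioflavin S fluorescence by blocking filaments or displacing dye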
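Assay mix: 1 uM His-tagged tau, 30 uM sodium octadecylsulfate, thioflavine S dye in HEPES/NaCl/DTT buffer. Compound is added prior to the inducer. Fluorescence after 15 h at 37 C.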
ALOX15 inhib – inhibitors of human 15-lipoxygenase (ALOX15). P16050. AID 887. Potency, µM (highest dose often 57.1 µM), most hits filed as inhibitors. hit rate 1.4% among 74,000. purified 15hLO-1, xylenol orange hydroperoxide absorbance; also: nearly all actives have a fitted effect of over 55% in size
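Inhibition is scored from a chromogenic endpoint. After 15 min enzyme-compound contact, arachidonic acid (50 uM final) reacts 6 min with 40 nM 15hLO-1 at room temperature, then Fe-XO reagent is added for 30 min and absorbance ratio recorded.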
Casp1 inh – blocks human caspase-1 allosterically or competitively; Potency, µM (series often up to 57.5 µM), actives largely listed as inhibitors; hit rate 0.03% among 75,000; AID 900; Caspase-1 enzyme, Ac-WEHD-AFC fluorogenic rate; P29466
Numbers stand for hits; ! = not active in a repeat; [ ] = remark or other dose. Unless noted, calls follow the shape of the dose curve; as a rule, active = well fitted curve in the direction sought with a large enough effect; inconclusive = small, poorly fitted or top-dose-only effect, or another doubt; inactive = no such curve, though single readings can be large; an effect the other way counts as inactive or inconclusive.

Results for CN(C)c1ccc(C(=C2C=CC(=[N+](C)C)C=C2)c2ccccc2)cc1 ?
DNA Pol III inh: inactive[11.4 µM]; Casp7 inh: inactive[11.5 µM]; Tau fil binding: 0.2µM!; ALOX15 inhib: 32µM!; Casp1 inh: inactive[11.5 µM]

How did CCOc1cccc(C(=O)Nc2ccc(N(CC)CC)cc2)c1 do in these assays?
DNA Pol III inh: inactive[11.4 µM]; Casp7 inh: inactive; Tau fil binding: 3.2µM; ALOX15 inhib: inactive[11.4 µM]; Casp1 inh: inactive

How did CC(C)(CO[C@H]1C[C@H]2CC[C@@]1(C)C2(C)C)[N+](=O)[O-] do in these assays?
DNA Pol III inh: inactive[11.4 µM]; Casp7 inh: inactive[11.5 µM]; Tau fil binding: inactive[11.4 µM]; ALOX15 inhib: inactive[11.4 µM]; Casp1 inh: inactive[11.5 µM]

How did Nc1nc(Nc2ccccc2)nc2c1ncn2[C@@H]1O[C@@H](CO)[C@H](O)[C@@H]1O do in these assays?
DNA Pol III inh: inactive; Casp7 inh: inactive; Tau fil binding: inactive; ALOX15 inhib: inactive; Casp1 inh: inactive

How did COc1ccc2[nH]cc(CCNc3nc(-c4cccnc4)nc4ccccc34)c2c1 do in these assays?
DNA Pol III inh: inactive; Casp7 inh: inactive; Tau fil binding: 25µM; ALOX15 inhib: inactive; Casp1 inh: inactive

Results for COC(=O)[C@@]1(Cc2ccc(OC)cc2)[C@H]2c3cc(C(=O)N(C)C)n(Cc4cc(F)c(F)c(F)c4)c3C[C@H]2CN1C(=O)c1ccccc1 ?
DNA Pol III inh: inactive; Casp7 inh: inactive; Tau fil binding: inactive; Casp1 inh: inactive

What do the screens show for `CCCCNC(=O)c1ccc2nc(-c3ccco3)c(-c3ccco3)nc2c1`?
DNA Pol III inh: 15.8µM; Casp7 inh: inconclusive; Tau fil binding: inconclusive; ALOX15 inhib: 5.01µM

Results for COc1ccccc1NC(=O)CSc1nnc(-c2ccco2)o1 ?
DNA Pol III inh: inactive; Casp7 inh: inactive; Tau fil binding: inactive; ALOX15 inhib: inactive; Casp1 inh: inactive

Results for CCOC(=O)COc1cccc2c(=O)n(CC(=O)N3CCc4ccccc43)ccc12 ?
DNA Pol III inh: inactive; Casp7 inh: inactive; Tau fil binding: 15.8µM; ALOX15 inhib: inactive; Casp1 inh: inactive

What do the screens show for `CC(=O)C1=C(C)NC(SCC(=O)c2ccc(Cl)cc2)=C(C#N)C1c1ccco1` (stereo unspecified)?
DNA Pol III inh: inactive; Casp7 inh: inconclusive; Tau fil binding: inactive; ALOX15 inhib: 12.6µM

How did COc1cc(/C=C\C(=O)N2CCCCC2=O)cc(OC)c1OC do in these assays?
DNA Pol III inh: inactive; Tau fil binding: inconclusive

Results for COc1ccc(CN(Cc2cc3cc4c(cc3[nH]c2=O)OCO4)C(=O)NC2CCCCC2)cc1 ?
DNA Pol III inh: inactive; Casp7 inh: inactive; Tau fil binding: inactive; ALOX15 inhib: 15.8µM; Casp1 inh: inactive

What do the screens show for `O=C(Nc1ccc2nc(-c3ccco3)[nH]c2c1)c1cccs1`?
DNA Pol III inh: inactive; Casp7 inh: inconclusive; Tau fil binding: 20µM; ALOX15 inhib: inactive; Casp1 inh: inactive

How did CN(c1ccccc1)S(=O)(=O)c1ccc(C(=O)OCC(=O)NCc2ccco2)cc1 do in these assays?
DNA Pol III inh: inactive; Casp7 inh: inactive; Tau fil binding: inactive; ALOX15 inhib: inactive; Casp1 inh: inactive

What do the screens show for `COCCn1cnc2c(c1=O)c1nc3ccccc3nc1n2/N=C/c1cccc(OC)c1OC`?
DNA Pol III inh: inactive; Casp7 inh: inactive; Tau fil binding: inactive; ALOX15 inhib: inactive; Casp1 inh: inactive

What do the screens show for `CCCCCc1nnc(NC(=O)C2CCCO2)s1` (stereo unspecified)?
DNA Pol III inh: inactive; Casp7 inh: inactive; Tau fil binding: inactive; ALOX15 inhib: inactive; Casp1 inh: inactive

How did CCc1cc2c(nc1CC)CCN(CC/C(C)=N/OCC[C@@H]1C=C[C@H](OC(C)=O)[C@H](COC(C)=O)O1)C2 do in these assays?
Casp7 inh: inactive[11.5 µM]; ALOX15 inhib: inactive[11.4 µM]; Casp1 inh: inactive[11.5 µM]

What do the screens show for `N#Cc1c(-c2ccco2)cc(-c2ccccn2)nc1N`?
DNA Pol III inh: inactive; Casp7 inh: inactive; Tau fil binding: inactive; ALOX15 inhib: inactive; Casp1 inh: inactive

What do the screens show for `O=C(c1ccc(F)cc1)c1cn[nH]c1-c1ccccc1O`?
DNA Pol III inh: inactive; Casp7 inh: inactive; Tau fil binding: inactive; ALOX15 inhib: inactive; Casp1 inh: inactive
